Holding throughout (experiment): NCI-60 one-dose screen, 48 h (100 = growth as untreated, 0 = no growth, -100 = all killed)
Common to all, as to conditions: 10 µM unless noted

The subject of assay [1] is SK-MEL-2 melanoma.
Assay [2] concerns EKVX NSCLC.
Assay [3] has as its system SN12C renal.
In assay [4] the test system is UO-31 renal.
The subject of assay [5] is TK-10 renal.
The subject of assay [6] is ACHN renal.
Assay [7] has as its system CAKI-1 renal.
Assay [8] concerns A498 renal.
Assay [9] relates to CCRF-CEM leukemia.
Assay [10] deals with MOLT-4 leukemia.
In assay [11] the test system is SR leukemia.
The test system of assay [12] is RPMI-8226 leukemia.
Assay [13] concerns OVCAR-8 ovarian.
For assay [14], the system named is OVCAR-5 ovarian.
For assay [15], the system named is OVCAR-4 ovarian.
The subject of assay [16] is SK-OV-3 ovarian.
The test system of assay [17] is IGROV1 ovarian.
Assay [18] concerns OVCAR-3 ovarian.
For assay [19], the system named is NCI/ADR-RES ovarian.
The test system of assay [20] is HS 578T breast.

Compounds without any hit were thinned out: in the full panel of roughly 83,000, 20% have a hit.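 For each line, cells grew in 96-well plates with the test compound present at a single concentration for 48 hours.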 Unmarked numbers belong to inactive results. Activity calls are given as the source filed them. Rule for the calls: active = growth percent below 10; inactive = the rest.

For the molecule `C#CCOc1cccc(Nc2ncnc3ccc(NC(=O)C=C)cc23)c1`, the growth in assay [1] is 55%; in [2], 32%; in assay [3] it was 29.7%; in [4], 9.91% (active); in assay [5], -8.81% (active); in assay [6], 14.9%. Also, the growth in assay [7] was 10.2%; in assay [8] it was 33.5%; in assay [9] it was 25.1%; in assay [10], 59.8%; in [11], 21.1%; in assay [12] it was 35.7%. The growth in [13] is 32.4%; in [14] it was 52.6%; in assay [15], 59.3%; in assay [16], -3.78% (active); in [17], -6.06% (active); in assay [18], 19.2%. Further, the growth in [19] is 36.1%.

Regarding `CCCC/C(CC)=N\NS(=O)(=O)c1ccc([N+](=O)[O-])cc1`, the growth in [1] is 94.6%; in assay [2], 102%; in assay [3] it was 102%; in [4], 83.3%; in [5], 93.4%; in assay [6], 104%. In addition, the growth in assay [7] was 96.9%; in assay [8] it was 96.3%; in assay [9], 87.1%; in [10] it was 101%; in assay [11], 97.5%; in [12], 101%. Besides, the growth is 100% in [13]; 94.6% in assay [14]; 100% in assay [15]; 95.9% in assay [16]; 105% in [17]; 107% in [18]. Also, the growth in assay [19] was 104%.

Take `O=S(=O)(Nc1cc(F)cc(Cl)c1)c1ccc(-c2cnc(C3CC3)o2)cc1`: the growth in [1] was 52.8%; in [2], 38%; in assay [3], 45.8%; in assay [4] it was 39.3%; in [5] it was 47.7%; in assay [6] it was 34.4%. The growth in assay [7] is 31.3%; in assay [8] it was -6.52% (active); in [9] it was 23.6%; in [10], 31.9%; in assay [11], 25.4%; in assay [12], 28.9%. Also, the growth in assay [13] was 39.8%; in assay [15] it was 52.5%; in assay [16], 44.2%; in [17], 30%; in [18], 10.2%; in assay [20] it was -3.79% (active). Further, the growth in assay [19] was 21.9%.

`COc1cc(/C=C/C(=O)c2ccc(F)cc2)ccc1OCCCCOc1ccc(/C=C/C(=O)c2c(C)nc3ccccc3c2C)cc1OC`: the growth in assay [1] was 50.5%; in assay [2], 133%; in assay [3], 115%; in assay [4] it was 86.8%; in [5] it was 114%; in assay [6], 95.8%. The growth in assay [7] was 80.6%; in [8], 113%; in assay [9] it was 80.5%; in [10], 67%; in assay [12], 79.3%; in assay [13], 78.3%. Moreover, the growth in [14] is 108%; in [15] it was 76.5%; in assay [16], 107%; in [17] it was 101%; in assay [18], 92%; in assay [20] it was 117%. In addition, in assay [19], the growth was 91.4%.

On to `c1ccc2cc(C[n+]3ccn(CCCCCCCCCCn4cc[n+](Cc5ccc6ccccc6c5)c4)c3)ccc2c1`, for which the growth in assay [1] was -39.4% (active); in assay [2], 13.7%; in assay [3], 4.24% (active); in [4] it was 77.5%; in assay [5], 15.1%; in [6], 52.2%. Moreover, the growth was 74.7% in assay [7]; 9.69% (active) in [8]; -4.14% (active) in assay [9]; -43.6% (active) in [10]; -45.2% (active) in assay [11]; 9.87% (active) in assay [12]. In addition, the growth was 11.1% in assay [13]; 12.5% in [15]; -17.1% (active) in assay [16]; -26.1% (active) in [17]; 4.99% (active) in assay [18]; -1.11% (active) in [20]. In addition, the growth in assay [19] was 99.5%.

With `COC(=O)CC[C@H](C)[C@H]1CC[C@H]2[C@@H]3CC[C@@H]4CC5(CC[C@]4(C)[C@H]3CC(=O)[C@]12C)Nc1ccccc1NC5=NC(C)(C)C` (some centres not stated), the growth in assay [1] is 90.9%; in [2], 87.5%; in assay [3], 87.9%; in assay [4] it was 88.7%; in assay [5] it was 97.4%; in [6], 86.4%. The growth in [7] is 59.2%; in assay [8] it was 63.5%; in [9] it was 54.7%; in [10], 54.6%; in assay [11] it was 50%; in assay [12] it was 58.4%. In addition, the growth in [13] is 87.5%; in assay [15], 57.5%; in assay [16], 97%; in assay [17], 93.8%; in assay [18], 76%; in [20], 88.7%. Further, in assay [19], the growth is 94.9%.

For the molecule `Cn1ccc(=O)c(C(=O)Nc2nsc3ccc([N+](=O)[O-])cc23)c1`, the growth in assay [1] was 55.7%; in assay [2], 81.7%; in [3], 75.3%; in assay [4], 28.1%; in [5], 50%; in [6], 32.6%. Also, the growth in assay [7] is 6.88% (active); in [8] it was 31.9%; in [9], 82.7%; in assay [10], 83.4%; in assay [11], 55.9%; in assay [12], 61.6%. In addition, the growth in assay [13] was 59.3%; in [15], 53.4%; in [16], 30.8%; in [17], 27.3%; in assay [18] it was 75.6%; in [20], 54.7%. Also, the growth in assay [19] is 68%.

Consider `O=C(Nc1ccc(Oc2cccc(F)c2)c(Cl)c1)c1cccnc1`, for which the growth in assay [1] was 36.5%; in assay [2], 49.6%; in [3], 36.4%; in [4], 39.7%; in assay [5], 59.9%; in assay [6], 35.2%. In addition, the growth in assay [7] was 32.5%; in [8] it was 4.16% (active); in assay [9], 24%; in [10] it was 40.2%; in [12], 15.8%; in assay [13] it was 34.6%. Besides, the growth in assay [14] is 72.6%; in assay [15], 46.2%; in assay [16], 30%; in assay [17], 41.8%; in assay [18], 6.97% (active); in [20], 31.3%. For the same molecule, the growth in [19] was 13.9%.

The record behind these values is PubChem BioAssay (NCI).
